Laboratory results reported in PubChem BioAssay AID1159580 (chemical genetic matrix, 2015).
Out of some 5,500 compounds screened, about 2,000 (36%) were called active. Not shown: some 18% with an inconclusive outcome. No stated cut-off is given here; in the data, active means normalized growth mostly below about 0.91 (no sharp cut-off); inconclusive means no clear call, values can overlap the other calls; inactive means mostly above about 0.92. This is one part of the list.

Test: chemical genetic growth profiling, strain panel (AID 1159580);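 further: tested at 20 µM; growth read once vehicle control cultures reached saturation at 30 °C; 1 = growth at the plate median or of vehicle wells; lower values mean less growth of the strain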
Conditions: growth OD

Measured: normalized growth

NC(=O)N/N=C\c1ccc([N+](=O)[O-])o1
inactive: S. cerevisiae deletion strains, locus YJR066W, strain TOR1, hits give low values 0.911 | S. cerevisiae deletion strains, locus YKL009W, strain mrt4, hits give low values 0.979 | S. cerevisiae deletion strains, locus YKL068W, hits give low values 0.994 | S. cerevisiae deletion strains, locus YKL085W, strain MDH1 (second series), hits give low values 0.987 | S. cerevisiae deletion strains, locus YKL085W, strain MDH1, hits give low values 0.987 | S. cerevisiae deletion strains, locus YKL160W, strain elf1, hits give low values 0.983 | S. cerevisiae deletion strains, locus YKL190W, strain CNB1, hits give low values 1.02 | S. cerevisiae deletion strains, locus YKR001C, strain vps1, hits give low values 0.95 | S. cerevisiae deletion strains, locus YKR026C, strain gcn3, hits give low values 1 | S. cerevisiae deletion strains, locus YKR091W, strain srl3, hits give low values 0.991 | S. cerevisiae deletion strains, locus YLL001W, strain dnm1, hits give low values 0.995 | S. cerevisiae deletion strains, locus YLL026W, hits give low values 0.999 | S. cerevisiae deletion strains, locus YLL041C, strain sdh2, hits give low values 0.995 | S. cerevisiae deletion strains, locus YLR027C, strain aat2, hits give low values 1 | S. cerevisiae deletion strains, locus YLR039C, strain RIC1, hits give low values 1.03 | S. cerevisiae deletion strains, locus YLR058C, strain SHM2, hits give low values 0.994 | S. cerevisiae deletion strains, locus YLR102C, strain apc9, hits give low values 0.984 | S. cerevisiae deletion strains, locus YLR113W, strain HOG1, hits give low values 1 | S. cerevisiae deletion strains, locus YLR221C, strain rsa3, hits give low values 0.975 | S. cerevisiae deletion strains, locus YLR258W, strain gsy2, hits give low values 0.998 | S. cerevisiae deletion strains, locus YLR262C, strain YPT6 (second series), hits give low values 1.01 | S. cerevisiae deletion strains, locus YLR262C, strain YPT6, hits give low values 1.03 | S. cerevisiae deletion strains, locus YLR268W, strain sec22, hits give low values 0.969 | S. cerevisiae deletion strains, locus YLR320W, strain mms22, hits give low values 0.98 | S. cerevisiae deletion strains, locus YLR330W, strain CHS5, hits give low values 0.998 | S. cerevisiae deletion strains, locus YLR342W, strain FKS1 (second series), hits give low values 1.03 | S. cerevisiae deletion strains, locus YLR342W, strain FKS1, hits give low values 1 | S. cerevisiae deletion strains, locus YLR357W, strain rsc2, hits give low values 0.97 | S. cerevisiae deletion strains, locus YLR370C, strain arc18, hits give low values 0.997 | S. cerevisiae deletion strains, locus YLR371W, strain rom2, hits give low values 0.986 | S. cerevisiae deletion strains, locus YLR384C, strain iki3, hits give low values 1.01 | S. cerevisiae deletion strains, locus YLR418C, strain cdc73, hits give low values 0.904 | S. cerevisiae deletion strains, locus YML016C, strain PPZ1, hits give low values 1 | S. cerevisiae deletion strains, locus YML032C, strain rad52, hits give low values 0.938 | S. cerevisiae deletion strains, locus YML120C, strain ndi1, hits give low values 1.02 | S. cerevisiae deletion strains, locus YML124C, strain tub3, hits give low values 0.993 | S. cerevisiae deletion strains, locus YMR058W, strain fet3, hits give low values 0.961 | S. cerevisiae deletion strains, locus YMR078C, strain ctf18, hits give low values 0.994 | S. cerevisiae deletion strains, locus YMR125W, strain sto1, hits give low values 0.993 | S. cerevisiae deletion strains, locus YMR129W, hits give low values 1 | S. cerevisiae deletion strains, locus YMR205C, strain PFK2, hits give low values 1.02 | S. cerevisiae deletion strains, locus YMR223W, strain ubp8, hits give low values 0.97 | S. cerevisiae deletion strains, locus YMR231W, strain pep5, hits give low values 0.993 | S. cerevisiae deletion strains, locus YMR307W, strain GAS1, hits give low values 1.01 | S. cerevisiae deletion strains, locus YNL067W, strain RPL9B, hits give low values 1.01 | S. cerevisiae deletion strains, locus YNL071W, strain lat1, hits give low values 0.99 | S. cerevisiae deletion strains, locus YNL128W, strain TEP1, hits give low values 1.03 | S. cerevisiae deletion strains, locus YNL153C, strain GIM3, hits give low values 1.01 | S. cerevisiae deletion strains, locus YNL183C, strain NPR1, hits give low values 0.919 | S. cerevisiae deletion strains, locus YNL209W, strain ssb2, hits give low values 0.994 | S. cerevisiae deletion strains, locus YNL233W, strain BNI4, hits give low values 0.998 | S. cerevisiae deletion strains, locus YNL248C, strain rpa49, hits give low values 0.967 | S. cerevisiae deletion strains, locus YNL250W, strain rad50, hits give low values 0.97 | S. cerevisiae deletion strains, locus YNL271C, strain bni1, hits give low values 0.999 | S. cerevisiae deletion strains, locus YNL298W, strain CLA4, hits give low values 0.986 | S. cerevisiae deletion strains, locus YNL307C, strain MCK1, hits give low values 0.995 | S. cerevisiae deletion strains, locus YNL322C, strain KRE1 (second series), hits give low values 0.997 | S. cerevisiae deletion strains, locus YNR049C, strain mso1, hits give low values 0.995 | S. cerevisiae deletion strains, locus YNR052C, strain pop2, hits give low values 0.989 | S. cerevisiae deletion strains, locus YOL006C, strain TOP1, hits give low values 1.06 | S. cerevisiae deletion strains, locus YOL012C, strain htz1 0.96 | S. cerevisiae deletion strains, locus YOL147C, strain pex11, hits give low values 0.988 | S. cerevisiae deletion strains, locus YOR001W, strain rrp6, hits give low values 1.01 | S. cerevisiae deletion strains, locus YOR061W, strain CKA2, hits give low values 0.994 | S. cerevisiae deletion strains, locus YOR069W, strain VPS5, hits give low values 1 | S. cerevisiae deletion strains, locus YOR070C, strain gyp1, hits give low values 0.998 | S. cerevisiae deletion strains, locus YOR080W, strain dia2, hits give low values 1.01 | S. cerevisiae deletion strains, locus YOR083W, strain WHI5, hits give low values 0.963 | S. cerevisiae deletion strains, locus YOR106W, strain vam3, hits give low values 0.983 | S. cerevisiae deletion strains, locus YOR136W, strain idh2, hits give low values 0.984 | S. cerevisiae deletion strains, locus YOR144C, strain elg1, hits give low values 0.989 | S. cerevisiae deletion strains, locus YOR184W, strain ser1, hits give low values 0.989 | S. cerevisiae deletion strains, locus YOR231W, strain MKK1, hits give low values 0.95 | S. cerevisiae deletion strains, locus YOR265W, strain rbl2, hits give low values 0.996 | S. cerevisiae deletion strains, locus YOR270C, strain vph1, hits give low values 0.972 | S. cerevisiae deletion strains, locus YOR290C, strain snf2, hits give low values 0.986 | S. cerevisiae deletion strains, locus YOR316C, strain cot1, hits give low values 0.992 | S. cerevisiae deletion strains, locus YPL051W, strain arl3, hits give low values 0.966 | S. cerevisiae deletion strains, locus YPL078C, strain atp4, hits give low values 0.991 | S. cerevisiae deletion strains, locus YPL106C, strain sse1, hits give low values 0.956 | S. cerevisiae deletion strains, locus YPL240C, strain hsp82, hits give low values 1.01 | S. cerevisiae deletion strains, locus YPL241C, strain CIN2, hits give low values 1.01 | S. cerevisiae deletion strains, locus YPL256C, strain CLN2, hits give low values 0.982 | S. cerevisiae deletion strains, locus YPR119W, strain clb2, hits give low values 0.987 | S. cerevisiae deletion strains, locus YPR141C, strain kar3, hits give low values 0.993 | S. cerevisiae deletion strains, locus YPR163C, strain tif3, hits give low values 0.992 | S. cerevisiae deletion strains, locus YPR167C, strain met16, hits give low values 0.987 | S. cerevisiae deletion strains, strain wtn01, hits give low values 0.97 | S. cerevisiae strains, strain wild type, hits give low values 1.03
